# An excerpt weighted towards active compounds, which were near 19% of everything screened.
# HT1080-NT tox: kills 2HG-producing HT-1080-NT fibrosarcoma cells. HT-1080-NT fibrosarcoma viability, CellTiter-Glo ATP luminescence, 48 h. Potency, µM (doses to about 46.1 µM), hits mostly cytotoxic. actives 1.6% (n = 360,000). AID 686970;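 also: NT is the 2HG producing partner of a matched IDH1 knockdown line; nearly all actives have a fitted effect of over 55% in size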
#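 HT-1080-NT; 750 cells/well; 5% FBS RPMI; 48 h compound, 37 degrees C; CellTiter-Glo luminescence; curve fitting and curve-class assignment.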
# KB-3-1 tox: kills parental KB-3-1 adenocarcinoma cells; actives 1.4% (n = 400,000); AID 1347075; KB-3-1 viability, CellTiter-Glo ATP luminescence, 72 h; Potency, µM (doses to about 46.1 µM), actives largely listed as cytotoxic; also: nearly all actives have a fitted effect of over 60% in size
#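 Parental KB-3-1 viability, qHTS format: 72 h compound exposure, 37 °C; CellTiter-Glo; media-only wells and DMSO plates as controls; concentration-effect fits on corrected data.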
# TDP1 cell noCPT: qHTS for Inhibitors of human tyrosyl-DNA phosphodiesterase 1 (TDP1): qHTS in cells in absence of CPT; actives 15% (n = 420,000); Potency, µM (top dose mostly 46.2 µM), hits mostly inhibitors; DT40 Tdp1-/- hTDP1 cells, no CPT, ATP luminescence, 48 h; also: nearly all actives have a fitted effect of over 55% in size
#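 Stably hTDP1-transfected Tdp1-null chicken DT40 cells were treated with library compounds minus camptothecin and grown for at least 48 hr at 37 °C, after which cellular ATP was quantified by luminescence.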
# TDP1 cell CPT: DT40-hTDP1 cell growth loss with CPT. Potency, µM (highest dose often 46.2 µM), hits mostly inhibitors. actives 12% (n = 420,000). chicken DT40 Tdp1-/-;hTDP1 cells + 20 nM CPT, ATP luminescence, 48 h; also: nearly all actives have a fitted effect of over 55% in size
#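 Cell growth measured by CellTiter-Glo luminescence after a minimum 48 h, 37 C compound exposure with 20 nM CPT in Tdp1-knockout DT40 cells stably expressing hTDP1, seeded 400/well; qHTS titration format.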
# KB-V1 cytotox: KB-V1 MDR subline cytotoxicity; KB-V1 MDR cells viability, CellTiter-Glo, 72 h; Potency, µM (highest dose often 46.1 µM), most hits filed as cytotoxic; actives 3.4% (n = 400,000); also: nearly all actives have a fitted effect of over 60% in size
#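 In this primary screen, KB-V1 cells overexpressing P-gp are incubated with library compounds (lowest to highest concentration) for 72 h at 37 degrees C before a luminescent ATP viability read.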
# HT1080 IDH1KD tx: toxicity to HT-1080 IDH1 knockdown cells (counter line). HT-1080 IDH1 knockdown viability, ATP luminescence, 48 h. Potency, µM (highest dose often 46.1 µM), actives largely listed as cytotoxic. actives 2% (n = 360,000). AID 686971
#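 Assay cells: HT-1080 with IDH1 knockdown, 750 per well, RPMI/5% FBS. Exposure: 48 h at 37 °C following 2 h pre-incubation. Read: CellTiter-Glo luminescence; fitted concentration-response, curve class assigned.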
# Hits are given with their value; . = inactive; ? = inconclusive; / = no result shown; [ ] = another dose, or the depositor's remark. Calls follow the shape of the dose curve; as a rule, active = well fitted curve in the direction sought with a large enough effect; inconclusive = small, poorly fitted or top-dose-only effect, or another doubt; inactive = no such curve, though single readings can be large; an effect the other way counts as inactive or inconclusive.
SMILES,HT1080-NT tox,KB-3-1 tox,TDP1 cell noCPT,TDP1 cell CPT,KB-V1 cytotox,HT1080 IDH1KD tx
Nc1ccc2ccccc2c1N=Nc1ccccc1,.,.,?,?,.,?
NC(=O)C1CCN(C(=O)N2c3ccccc3Sc3ccccc32)CC1,.,.,.,.,.,.
O=C(OCC(=O)N1N=C(c2ccc(Cl)cc2)CC1c1ccco1)c1cncc(Br)c1 (configuration not stated),.,.,23µM,?,.,.
CC1=C(/C=C/C(C)=C/C=C/C(C)=C/C(=O)Oc2c(C)c(C)c3c(c2C)CC[C@@](C)(CCC[C@H](C)CCC[C@H](C)CCCC(C)C)O3)C(C)(C)CCC1,/,/,.,.,/,/
CCCS(=O)(=O)c1c(S(=O)(=O)CCC)c2c(N)cccn2c1C(=O)c1ccc(F)cc1,.,.,?,.,?,.
Cc1ccc([C@@H]2CC=C(C(=O)O)[C@H](c3cccc(F)c3)N2S(=O)(=O)c2ccccc2C)cc1,.,.,.,.,.,.
O=C(O)c1cc(S(=O)(=O)N2CCCCC2)ccc1N1CCCC1,.[9.24 µM],.,.,.,.,.
Cc1cccc(C)c1-n1ncc(C(=O)N2CCN(c3ccccn3)CC2)c1C1CCN(C(=O)OC(C)(C)C)CC1,/,.,18.4µM,?,.,/
CC(C)c1nc(SCC(=O)N2CCCCCC2)c2c(=O)n(C)c(=O)n(C)c2n1,.,.,?,?,?,.
CCCNC(=O)c1ccc2c(c1)N(Cc1cccc(C)c1)C(=O)c1ccccc1S2,/,/,.,.,/,/
CC(C)(C)c1cc(OC(=O)C2CCCC2)ccc1O,?,.,3.66µM,5.17µM,.,?
CN1C(C(=O)Nc2ccc(OC(F)(F)F)cc2)=CC(c2cccs2)=NS1(=O)=O,.,.,3.7µM,?,.,.
CC(C)(C)[C@@H]1C=C(C(=O)N2CCN(Cc3ccc4c(c3)OCO4)CC2)O[C@H](OCc2ccc(CO)cc2)C1,.,.,16.4µM,?,.,.
CCOC(=O)c1ccc(NC(=O)CC2C(=O)N(c3ccc(F)cc3)C(=O)N2Cc2ccc(C)cc2)cc1 (configuration not stated),/,.,?,16µM,.,/
COc1cc(/C=C2/N=C(C3CCCCC3)OC2=O)cc(OC)c1OC,.,.,.,.,.,.
Cc1ccc(-c2nnn(CC(=O)N(c3ccccc3F)C(C(=O)NC3CCCC3)c3ccco3)n2)o1 (configuration not stated),.,.,16.4µM,29.1µM,.,.
C=CCn1c(SCC(=O)Nc2ccc(OC)cc2)nnc1-c1cnccn1,.,.,.,.,.,.
COCc1nn2cc(-c3ccc(C)cc3)nc2s1,/,.,?,.,.,/
O=c1cccc(-c2ccc3ccccc3c2)o1,.,.,?,.,.,.
O=C1C=CN(C2OC(CO)C(O)C2O)C(=O)C1 (configuration not stated),.,.,3.7µM,8.2µM,.,?
Cc1cc(=O)[nH]c(Nc2cccc(C(F)(F)F)c2)n1,.,?,23µM,?,.,.
CC1=NN(C(=O)c2c(Br)c(C)nn2C)C(O)(C(F)(F)F)C1 (configuration not stated),.,.,1µM,1.2µM,.,.
CNC(=S)N1CCN(c2nc(-c3ccc(F)cc3)cs2)CC1,.,.,?,?,.,.
Nc1cc2c(cc1[N+](=O)[O-])-c1ccccc1C2=NO,.,.,8.2µM,21µM,.,.
Cc1cccc(C)c1NC(=S)N=Nc1c(O)n(C)c2ccc(S(=O)(=O)N3CCOCC3)cc12,.,?,4.1µM,2.6µM,3.7µM,.
SMILES,HT1080-NT tox,KB-3-1 tox,TDP1 cell noCPT,TDP1 cell CPT,KB-V1 cytotox,HT1080 IDH1KD tx
CCOc1cc(/C=N/Nc2nc(-c3cccc(S(=O)(=O)N4CCCC4)c3)cs2)ccc1O,.,.,8.2µM,13µM,13µM,.
N#Cc1ccc(CN2CCC3(CCNCC3)CC2)cc1,/,/,18µM,?,/,/
CC(C)C[C@@H]1O[C@H](CCc2ccccc2)Cc2[nH]c(=S)[nH]c(=O)c21,?,.,?,?,.,?
O=C(NC1(O)C(=O)c2ccccc2C1=O)c1c(Cl)cccc1Cl,.,.,25.9µM,?,?,.
CCCCNc1c(-c2ccc(SC3CCCCC3)c(OC)c2)nc2ccc(Cl)cn12,.,.,16.4µM,?,.,.
CC1(C)CC(=O)C=C(c2ccc(COC(=O)c3ccccc3)cc2)C1=O,.,.,?,.,.,.
COc1cc(C2Nc3ccc4ncccc4c3C3=C2C(=O)CCC3)cc(OC)c1O (configuration not stated),16.4µM,?,5.17µM,5.17µM,.,8.2µM
CC(=O)c1ccc(NS(=O)(=O)c2cccc(C)c2)cc1,.,.,.,.,.,.
Cc1csc2nc(COc3ccc(NC(=O)COc4ccccc4F)cc3)cc(=O)n12,/,.,15µM,?,.,/
CC1CCCCC12NC(=O)N(CC(=O)Nc1ccc(N3CCCCC3)cc1)C2=O (configuration not stated),.,?,?,?,.,.
CCOc1ccc(C(=O)CCN2CCCCCC2)cc1,?,?,2.9µM,3.7µM,.,?
COCCn1c(SCC(=O)c2ccccc2)nc2cc(C(=O)NC3CCCC3)ccc2c1=O,/,.,.,.,.,/
O=C(COc1ccc(F)cc1)Nc1ccc2nc(SCC(=O)N3CCCC3)sc2c1,/,/,23.1µM,11.6µM,/,/
CCCCN(CCCC)/C(N)=N/c1nc(C)cc(C)n1,.,.,?,23.1µM,.,.
CC(C)c1ccc(NC(=O)C2C3C=CC4(O3)C2C(=O)N(CCCN2CCOCC2)C4C(=O)NC2CCCCC2)cc1 (configuration not stated),.,.,.,.,.,.
COc1ccc(NC(=O)C(NS(=O)(=O)c2ccc3c(c2)CCCC(=O)N3)C(C)C)c(OC)c1 (configuration not stated),/,.,.,.,.,/
CC1(C2CCC3(C)OC3C2)CO1 (configuration not stated),.,.,.,.,?,.
CCOc1cc(/C=C/c2cc(C(=O)O)c3ccccc3n2)ccc1OC,.,.,.,.,?,.
O=C1CN(CCN2CC(=O)NC(=O)C2)CC(=O)N1,/,.,7.1µM,7.9µM,.,/
CCCNC(=O)C(Cc1ccc(I)cc1)NC(=O)c1ccc(C#N)cc1 (configuration not stated),.,.,.,.,.,.

# Compound activity (PubChem)
